{
  "source": "PubChem BioAssay (Tox21)",
  "note": "“And” between values parts separate entries of the source, which are not always exact repeats. Identical values can stand only once. Results filed as inconclusive are left out. A call without a number means that no potency is given here. More than one record can exist for a structure, and the calls need not agree. The source made the active and inactive calls. Calls come from the whole dose curve; as a rule, active = well fitted inhibition curve with a large enough effect in the repeat runs; inconclusive = weak or mixed curves; inactive = no such curve, though single readings can be large or run the other way. Potency is the fitted concentration of half-maximal effect.",
  "data": [
    {"molecular_target": "Cytochrome P450 2D6 (Homo sapiens) (UniProt P10635)", "sequence (P10635 whole entry, looked up)": "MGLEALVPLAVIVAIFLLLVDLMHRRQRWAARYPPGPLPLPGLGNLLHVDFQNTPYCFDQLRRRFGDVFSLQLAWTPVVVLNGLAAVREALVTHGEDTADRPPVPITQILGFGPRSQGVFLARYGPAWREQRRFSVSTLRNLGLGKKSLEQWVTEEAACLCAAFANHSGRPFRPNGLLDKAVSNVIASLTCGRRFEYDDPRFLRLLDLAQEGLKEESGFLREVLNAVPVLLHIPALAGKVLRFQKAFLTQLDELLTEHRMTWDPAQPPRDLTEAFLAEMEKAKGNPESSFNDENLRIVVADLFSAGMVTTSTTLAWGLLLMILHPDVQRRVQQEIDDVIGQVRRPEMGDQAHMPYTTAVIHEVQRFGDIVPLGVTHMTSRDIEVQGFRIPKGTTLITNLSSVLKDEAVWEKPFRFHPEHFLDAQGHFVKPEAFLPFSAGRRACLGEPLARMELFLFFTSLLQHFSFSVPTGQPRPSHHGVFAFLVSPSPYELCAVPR", "assay": "Cytochrome P450 Family 2 Subfamily D Member 6 (CYP2D6) small molecule antagonists: luciferase reporter qHTS assay (AID 1671196); note: nearly all actives have a fitted effect of over 50% in size", "conditions": "P450-Glo CYP2D6 enzyme assay, luciferin luminescence, 1 h; series mostly up to 115 µM", "excerpt": "U.S. Tox21 Program National Center for Advancing Translational Sciences [NCATS] U.S. Environmental Protection Agency [EPA] National Institutes of Environmental Health Sciences [NIEHS] National Toxicology Program [NTP] U.S. Food and Drug Administration [FDA] Tox21 Assay Overview: Cytochrome P450 (CYP) enzymes are membrane-bound hemeproteins that play a key role in metabolism of drugs and xenobiotics. Evaluation of the effect of chemicals on CYP isozymes is useful to minimize the adverse drug reactions and toxicities in drug development process. Tox21 chemicals were tested for their effect on CYP enzyme activities by using P450-Glo (TM) screening systems (Promega Corporation, Madison, WI). These systems provide a luminescent method containing proluciferin substrates and are converted to luciferin products by CYP isozymes. The luciferin products formed are detected with a luciferin detection reagent, and the amount of light produced is proportional to CYP activity. P450-Glo (TM) CYP2D6 screening system (Catalog. No. V9890) was used to detect the compounds that interfere in CYP2D6 activity.\nTox21 Assay Protocol Summary: Two ul of enzyme-substrate mix was dispensed into medium binding white/solid 1536-well plates (Greiner Bio-One North America Inc., Monroe, NC) using a BioRaptr Flying Reagent Dispenser (FRD, Beckman Coulter, Brea, CA). […] The assay plates were incubated at room temperature for 10 min. Then 2 ul of NADPH regeneration solution was added to each well of the assay plates using an FRD and incubated at room temperature for 1 h. The reaction was stopped by adding 4 ul of detection reagent using an FRD and after 20 min incubation at room temperature the luminescence signal was measured using a ViewLux plate reader (Perkin Elmer, Shelton, CT). Data were expressed as relative luminescence units.", "values": [
      {"smiles": "CCOP(=S)(OCC)SCSc1cc(Cl)ccc1Cl", "Potency": "inactive"},
      {"smiles": "CCCCCBr", "Potency": "inactive"},
      {"smiles": "CC(C)c1ccc(NC(=O)N(C)C)cc1", "Potency": "inactive"},
      {"smiles": "CCC1CCC(=O)O1", "note": "(stereo not given)", "Potency": "inactive"},
      {"smiles": "N#CC(C#N)=Cc1ccc(O)c(O)c1", "Potency": "inactive"},
      {"smiles": "COP(=O)(OC)OC(Br)C(Cl)(Cl)Br", "note": "(stereo not given)", "Potency": "40 µM (active) and 39.9 µM (active)"},
      {"smiles": "CC(CC(C(N)=O)(c1ccccc1)c1ccccc1)N(C)C", "note": "(stereo not given)", "Potency": "6.17 µM (active)"},
      {"smiles": "CCOC(C(=O)OCCN(C)C)(c1ccccc1)c1ccccc1", "Potency": "2.75 µM (active)"},
      {"smiles": "C=CCOCC1CO1", "note": "(stereo not given)", "Potency": "inactive"},
      {"smiles": "O=C(O)COc1cc(Cl)c(Cl)cc1Cl", "Potency": "inactive"},
      {"smiles": "CC(O)CN1CCN(CC(=O)[O-])CCN(CC(=O)[O-])CCN(CC(=O)[O-])CC1.[Gd+3]", "note": "(stereo not given)", "Potency": "inactive"},
      {"smiles": "O=CC=O", "Potency": "inactive"},
      {"smiles": "Cc1nc(N(C)C)nc(OC(=O)N(C)C)c1C", "Potency": "inactive"},
      {"smiles": "CN1C[C@H](C(=O)N[C@]2(C)O[C@@]3(O)[C@@H]4CCCN4C(=O)[C@H](Cc4ccccc4)N3C2=O)C=C2c3cccc4[nH]cc(c34)C[C@H]21", "Potency": "28.4 µM (active) and inactive"},
      {"smiles": "O=[N+]([O-])O[C@H]1CO[C@H]2[C@@H]1OC[C@H]2O[N+](=O)[O-]", "Potency": "inactive"},
      {"smiles": "C[C@H]1O[C@H](OC2[C@@H](O)[C@@H](O)C(O)[C@H](O)[C@H]2O)[C@@H](N)C[C@@H]1N=C(N)C(=O)O", "note": "(stereo not given in full)", "Potency": "inactive"},
      {"smiles": "Cc1ccc(N)c(C)c1", "Potency": "inactive and 896 nM (active)"},
      {"smiles": "C[N+](C)(C)CC1CO1", "note": "(stereo not given)", "Potency": "inactive"},
      {"smiles": "O=C1NC(=O)C(=O)C(=O)N1", "Potency": "inactive"},
      {"smiles": "CCOC(=O)c1cn2nc(OP(=S)(OCC)OCC)cc2nc1C", "Potency": "25.2 µM (active)"},
      {"smiles": "CCCCC(CC)CO[N+](=O)[O-]", "note": "(stereo not given)", "Potency": "inactive"},
      {"smiles": "CCCN(CCOc1c(Cl)cc(Cl)cc1Cl)C(=O)n1ccnc1", "Potency": "363 nM (active) and 1 µM (active)"},
      {"smiles": "OC[P+](CO)(CO)CO", "Potency": "inactive"},
      {"smiles": "CC(Oc1cc(Cl)c(Cl)cc1Cl)C(=O)O", "note": "(stereo not given)", "Potency": "inactive"},
      {"smiles": "C[N+]1(CCC(C(N)=O)(c2ccccc2)c2ccccc2)CCCCC1", "Potency": "8.71 µM (active)"},
      {"smiles": "C#CC(O)(C=CCl)CC", "note": "(stereo not given)", "Potency": "inactive"},
      {"smiles": "CCCCCCCCn1sccc1=O", "Potency": "11.3 µM (active)"},
      {"smiles": "COC(=O)C1(O)c2ccccc2-c2ccccc21", "Potency": "inactive"},
      {"smiles": "COc1cc(CC(C)N)c(OC)cc1Br", "note": "(stereo not given)", "Potency": "26 µM (active)"},
      {"smiles": "Cc1ccc2c(C)cccc2c1", "Potency": "inactive"},
      {"smiles": "CCC(C)Cl", "note": "(stereo not given)", "Potency": "inactive"},
      {"smiles": "Cc1nnc(-c2ccccc2)c(=O)n1N", "Potency": "inactive"},
      {"smiles": "Nc1cc(Cl)cc(C(=O)O)c1Cl", "Potency": "39.6 µM (active) and inactive"},
      {"smiles": "O=P(OCC(Br)CBr)(OCC(Br)CBr)OCC(Br)CBr", "note": "(stereo not given)", "Potency": "20.3 µM (active) and 26.8 µM (active)"},
      {"smiles": "CCCCCCCCCCCC[N+](C)(C)CCOc1ccccc1", "Potency": "3.56 µM (active) and 4.36 µM (active)"},
      {"smiles": "CC(C)(C)NCC(O)c1cc(Cl)c(N)c(C(F)(F)F)c1", "note": "(stereo not given)", "Potency": "15.5 µM (active)"},
      {"smiles": "C[C@]12CC[C@H]3[C@@H](CCC4=CC(=O)CC[C@@H]43)[C@@H]1CC[C@@H]2OC(=O)CCc1ccccc1", "Potency": "inactive"},
      {"smiles": "O=C=NC1CCCCC1", "Potency": "inactive"},
      {"smiles": "CC(C)(C)OOC(C)(C)CCC(C)(C)OOC(C)(C)C", "Potency": "inactive"},
      {"smiles": "C#C[C@]1(O)CC[C@H]2[C@@H]3CCC4=CC(=O)CCC4=C3C=C[C@@]21CC", "Potency": "5.49 µM (active)"}
    ]}
  ]
}
